{"source": "PubChem BioAssay (NCATS)", "note": "Records with an inconclusive call do not appear. A call without a number means that no potency is given here. Values without a mark were called inactive. The source made the active and inactive calls. Calls come from the whole dose curve; as a rule, active = well fitted cell-killing curve with a large enough effect; inconclusive = small, poorly fitted or top-dose-only effect, or effect the other way; inactive = flat fitted curve, though single readings scatter.", "data": [{"tested_on": "Tov-21-G", "experiment": "Primary qHTS to identify gynecologic anti-cancer compounds using libraries of approved drugs and bioactive compounds (AID 1345084); note: nearly all actives have a fitted effect of over 55% in size", "conditions": "Gynecologic cancer cell panel viability, ATPlite luminescence, 48 h; series mostly up to 57.5 µM", "procedure,_shortened": "(§1)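 Cells, 1,000 per well, were allowed to settle for 16 h at 37 C before compound addition. Five concentrations were tested for 48 h, and viability was read by ATPlite luminescence after 15 min at room temperature.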", "values": [{"smiles": "CC1=C2C[C@@]3(C)C(CCC[C@@H]3C)C(O)C2OC1=O", "note": "(some centres not stated)", "Potency": "inactive"}, {"smiles": "CCC(C)CNCC(=O)N1CCC2SC=CC2C1COc1cccc(C)c1", "note": "(configuration not stated)", "Potency": "inactive"}, {"smiles": "COc1cc(C2OC(c3ccc(OC)c(OC)c3)C(C)C2C)ccc1O", "note": "(configuration not stated)", "Potency": "inactive"}]}, {"tested_on": "Tov112D", "experiment": "Primary qHTS to identify gynecologic anti-cancer compounds using libraries of approved drugs and bioactive compounds (AID 1345084)", "conditions": "Gynecologic cancer cell panel viability, ATPlite luminescence, 48 h; series mostly up to 57.5 µM", "procedure,_shortened": "as §1", "values": [{"smiles": "COc1cc2nc(N3CCN(C(=O)COc4c(OC)cccc4C(C)C)CC3)nc(N)c2cc1OC", "Potency": "inactive"}, {"smiles": "CC[C@H](C(=O)Nc1ccccc1N1CCCC1)c1ccccc1", "Potency": "inactive"}, {"smiles": "N#Cc1ccc(N2N=C3c4ccc(C(=O)O)cc4CC[C@@H]3[C@@H]2C2CCCC2)cc1Cl", "Potency": "inactive"}, {"smiles": "CN(C)C(=O)Nc1cccc(-c2ccc(N(C)C)cc2)c1", "Potency": "inactive"}, {"smiles": "O=C(NC1(c2ccccc2)CC1)c1c(CN2CCC(N3CCCCC3)CC2)c(-c2cccc(C(F)(F)F)c2)nc2cc(Br)ccc12", "Potency": "inactive"}, {"smiles": "C=C1CCC[C@]2(C)CC/C(=C(/CO)C(=O)OC)C[C@@H]12", "Potency": "inactive"}, {"smiles": "CCOC(=O)N1c2ccc(C(F)(F)F)cc2C(N(Cc2cc(C(F)(F)F)cc(C(F)(F)F)c2)C(=O)OC)CC1CC", "note": "(configuration not stated)", "Potency": "inactive"}, {"smiles": "CCC(C(C)O)n1ncn(-c2ccc(N3CCN(c4ccc(OCC5COC(Cn6cncn6)(c6ccc(F)cc6F)C5)cc4)CC3)cc2)c1=O", "note": "(configuration not stated)", "Potency": "inactive"}, {"smiles": "CCC(C)C(=O)Oc1cc(C)ccc1C1(COC(=O)C(C)C)CO1", "note": "(configuration not stated)", "Potency": "inactive"}, {"smiles": "CC/C=C\\CC1C(=O)C=CC1(CCCCC1CCC(=O)O1)OC(C)=O", "note": "(configuration not stated)", "Potency": "inactive"}, {"smiles": "C=C1C(=O)OC2CC(C)C(CCC(C)O)=CCC12", "note": "(configuration not stated)", "Potency": "inactive"}, {"smiles": "COc1ccc(CN2CCN(CCCSc3cc(C(C)(C)C)c(O)c(C(C)(C)C)c3)CC2)c(OC)c1OC", "activity change, negative = cytotoxicity": "2.48% [at 11.6 µM]"}, {"smiles": "Cc1nc(Nc2ccc(F)cc2)nc(N2CCc3ccccc3C2C)c1C", "note": "(configuration not stated)", "Potency": "inactive"}, {"smiles": "Clc1ccc(Cn2c(Cc3ccccc3)nc3ccccc32)cc1", "Potency": "inactive"}, {"smiles": "CC(=O)O[C@H]1[C@@]2(O)C[C@H](C)[C@H](OC(=O)c3ccccc3)[C@@H]2[C@@H](OC(=O)CO)[C@]2(OC(C)=O)C[C@H]3C(=O)C(C)(C)C[C@@H]3[C@@]1(C)[C@H]2OC(C)=O", "Potency": "inactive"}, {"smiles": "Cc1nc(C#Cc2ccnc(Cl)c2)c(C)n1-c1ccc(OC(F)(F)F)cc1", "Potency": "inactive"}, {"smiles": "O=C(NCCCCCCCCNC(=O)C(Cl)Cl)C(Cl)Cl", "Potency": "inactive"}, {"smiles": "COC(=O)/C=C/C=C/C(=O)OC1C=C2COC(=O)C2(O)C2(C)CCCC(C)(C)C12", "note": "(configuration not stated)", "Potency": "inactive"}, {"smiles": "Cc1sc2c(c1C)C(c1ccc(Cl)cc1)=N[C@H](CC(=O)NCCCCNC(=O)COc1cccc3c1C(=O)N([C@H]1CCC(=O)NC1=O)C3=O)c1nnc(C)n1-2", "Potency": "inactive"}, {"smiles": "NC(=O)C1=CC2C3C=CC2C(OC3=O)O1", "note": "(configuration not stated)", "Potency": "inactive"}, {"smiles": "CC(C)(C)OC(=O)c1ncn2c1C(C)(C)Nc1ccccc1-2", "Potency": "inactive"}, {"smiles": "C[C@H]1CC[C@@]2(OC1)O[C@H]1CC3C4CC[C@H]5C[C@@H](O)CC[C@]5(C)C4=CC(=O)[C@]3(C)[C@H]1[C@@H]2C", "note": "(some centres not stated)", "Potency": "inactive"}, {"smiles": "O=S(=O)(Nc1cc(Cl)c(Oc2cnc3ccccc3c2)c(Cl)c1)c1ccc(Cl)cc1Cl", "Potency": "inactive"}, {"smiles": "NC(N)=NC(=O)c1cnn(-c2cccc3ncccc23)c1C1CC1", "Potency": "inactive"}, {"smiles": "CC(=O)O[C@@H]1CC2C(/C=C(\\C)C(=O)[C@@]3(O)C[C@@H](C)[C@H](OC(=O)c4ccccc4)C3/C=C/1C)C2(C)C", "note": "(some centres not stated)", "Potency": "inactive"}, {"smiles": "CC(=O)OC(C)(C)/C=C/C(=O)[C@](C)(O)[C@H]1C(O)C[C@@]2(C)[C@@H]3CC=C4[C@@H](C=C(O[C@@H]5O[C@H](CO)[C@@H](O)[C@H](O)[C@H]5O)C(=O)C4(C)C)[C@]3(C)C(=O)C[C@]12C", "note": "(some centres not stated)", "Potency": "inactive"}, {"smiles": "Cc1c(Cl)cccc1S(=O)(=O)Nc1nc(NCCc2ccccc2)nc2c1CN(Cc1ccccc1)CC2", "Potency": "inactive"}, {"smiles": "O=C1c2ccc(Nc3ccc(F)cc3F)cc2CCc2ccc(OCC(O)CO)cc21", "note": "(configuration not stated)", "Potency": "inactive"}, {"smiles": "C=C1/C(=C/C=C2\\CCC[C@]3(C)[C@@H]([C@H](C)/C=C/[C@H](O)C4CC4)CC[C@@H]23)C[C@@H](O)C[C@@H]1O", "Potency": "inactive"}, {"smiles": "Cc1cnc(-c2ccccc2C(C)C)nc1NCc1ccc(-n2ccnn2)cc1", "Potency": "inactive"}, {"smiles": "C=CCC1=C[C@]2(OC)[C@H](C)[C@@H](c3ccc4c(c3)OCO4)O[C@]2(OC)CC1=O", "Potency": "inactive"}, {"smiles": "Nc1nc2c(nc(Br)n2[C@@H]2O[C@@H]3COP(=O)(O)O[C@H]3[C@H]2O)c(=O)[nH]1", "Potency": "inactive"}, {"smiles": "CC#C[C@@H](CC(=O)O)c1ccc(OCc2cccc(-c3ccc(C(F)(F)F)cc3)c2)cc1", "Potency": "inactive"}, {"smiles": "Cc1cc(NC(=O)NCCN2CCC(O)(Cc3ccccc3)CC2)c2ccccc2n1", "Potency": "inactive"}, {"smiles": "COc1ccc(N(C(=O)Nc2c(C)cccc2C)c2cc(Nc3ccc(N4CCN(C)CC4)cc3)ncn2)c(OC)c1", "Potency": "inactive"}, {"smiles": "Cc1cc(-c2ncc(-c3cccnc3)cc2/C=C/c2ccccc2)cnc1-c1cccnc1", "Potency": "inactive"}, {"smiles": "CC1=C2C[C@@]3(C)C(CCC[C@@H]3C)C(O)C2OC1=O", "note": "(some centres not stated)", "Potency": "inactive"}, {"smiles": "CCC(C)CNCC(=O)N1CCC2SC=CC2C1COc1cccc(C)c1", "note": "(configuration not stated)", "Potency": "inactive"}, {"smiles": "COc1cc(C2OC(c3ccc(OC)c(OC)c3)C(C)C2C)ccc1O", "note": "(configuration not stated)", "Potency": "inactive"}]}]}
